Experimental data taken from PubChem BioAssay (EPA / NIEHS).
Calls of active or inactive are those of the source. How the source made its calls: active means hit-call score of the fitted dose curve at least 0.9, where 1 is the maximum; inactive means score below 0.9.

Legend:
[1] = biological target: Bile acid receptor (Homo sapiens) (UniProt Q96RI1); assay: ATG_IR1_CIS: Attagene CIS-FACTORIAL HepG2 Assay for human Nuclear Receptor Subfamily 1 Group H Member 4 (NR1H4), IR1 submotif (AID 2282946); conditions: IR1 reporter transcription, actives raise or lower the signal
Bile acid receptor (Homo sapiens), sequence (Q96RI1 whole entry, looked up): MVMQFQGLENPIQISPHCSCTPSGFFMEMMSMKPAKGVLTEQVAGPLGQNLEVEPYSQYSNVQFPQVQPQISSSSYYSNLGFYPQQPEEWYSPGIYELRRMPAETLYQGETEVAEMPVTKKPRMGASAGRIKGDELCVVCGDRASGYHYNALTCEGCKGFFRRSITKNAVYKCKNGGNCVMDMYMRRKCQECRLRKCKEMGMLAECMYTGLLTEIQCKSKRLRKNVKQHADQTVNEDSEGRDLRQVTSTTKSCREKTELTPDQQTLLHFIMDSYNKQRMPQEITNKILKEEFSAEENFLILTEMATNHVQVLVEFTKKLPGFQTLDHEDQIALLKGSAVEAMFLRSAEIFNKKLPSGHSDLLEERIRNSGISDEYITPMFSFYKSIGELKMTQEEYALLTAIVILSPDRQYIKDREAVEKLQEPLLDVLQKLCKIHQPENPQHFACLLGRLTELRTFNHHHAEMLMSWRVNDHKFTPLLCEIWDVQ
Method in brief: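 Transient MRTU transfection, HepG2; 24 h dosing; RNA → RT-PCR → 6-FAM primer extension → HpaI digest → capillary electrophoresis fluorescence. Gain/loss of signal fitted relative to DMSO.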

[2] = ATG_ISRE_CIS: Attagene CIS-FACTORIAL HepG2 Assay for human Interferon Regulatory Factor 1 (IRF1) binding to an Interferon-Stimulated Response Element (ISRE) (AID 2282948); conditions: HepG2 ISRE cis-reporter (Attagene), mRNA transcription readout; actives raise or lower the signal
Method in brief: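 Cell-based cis-reporter assay; HepG2; 24 h exposure; reporter mRNA by RT-PCR plus capillary electrophoresis fluorescence; activity in either direction scored relative to DMSO.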

[3] = ATG_M_06_CIS: Attagene CIS-FACTORIAL HepG2 Assay for M06 Transcription Factor (Internal Marker) (AID 2282950); conditions: HepG2 Attagene CIS-FACTORIAL M06 internal marker reporter; actives raise or lower the signal
Method in brief: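 Fluorescence-labelled RT-PCR products from cis-promoter reporter units, cut with HpaI and resolved by capillary electrophoresis, give the signal. Cells are human HepG2, dosed for 24 h. Serves as background control, fitted relative to DMSO.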

[4] = biological target: Hypoxia-inducible factor 1-alpha (Homo sapiens) (UniProt Q16665); assay: ATG_HIF1a_CIS: Attagene CIS-FACTORIAL HepG2 Assay for human Hypoxia Inducible Factor 1 (HIF1A) (AID 2282951); conditions: HepG2 Attagene cis-factorial HIF1a reporter transcription; actives raise or lower the signal
Hypoxia-inducible factor 1-alpha (Homo sapiens), sequence (Q16665 whole entry, looked up, the tested form may be a part): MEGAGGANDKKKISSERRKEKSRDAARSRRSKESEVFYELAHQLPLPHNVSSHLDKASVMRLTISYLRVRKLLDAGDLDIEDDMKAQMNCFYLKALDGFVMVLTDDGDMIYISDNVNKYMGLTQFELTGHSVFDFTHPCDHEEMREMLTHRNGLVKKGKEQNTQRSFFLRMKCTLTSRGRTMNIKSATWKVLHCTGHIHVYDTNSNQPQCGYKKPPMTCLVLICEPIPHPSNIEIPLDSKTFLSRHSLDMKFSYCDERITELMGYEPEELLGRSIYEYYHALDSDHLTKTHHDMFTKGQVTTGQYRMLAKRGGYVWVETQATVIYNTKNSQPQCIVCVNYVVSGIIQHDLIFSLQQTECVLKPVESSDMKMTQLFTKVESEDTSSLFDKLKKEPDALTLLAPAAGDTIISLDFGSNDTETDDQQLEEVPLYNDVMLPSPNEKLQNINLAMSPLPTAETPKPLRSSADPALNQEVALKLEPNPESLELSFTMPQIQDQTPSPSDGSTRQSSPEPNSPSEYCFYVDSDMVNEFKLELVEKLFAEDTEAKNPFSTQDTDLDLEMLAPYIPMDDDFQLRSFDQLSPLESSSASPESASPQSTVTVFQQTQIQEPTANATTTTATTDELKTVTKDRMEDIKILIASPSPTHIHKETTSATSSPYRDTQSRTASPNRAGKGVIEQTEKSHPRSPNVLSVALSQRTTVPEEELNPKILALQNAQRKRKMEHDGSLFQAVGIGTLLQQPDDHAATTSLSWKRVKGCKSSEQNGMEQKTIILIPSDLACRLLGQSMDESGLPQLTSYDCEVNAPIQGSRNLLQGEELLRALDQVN
Method in brief: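 Transient MRTU transfection of human HepG2 liver cells, 24 h compound treatment, then total RNA isolation, oligo(dT) reverse transcription, PCR amplification, fluorescent labelling and capillary electrophoresis of reporter fragments. Gain or loss relative to DMSO.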

[5] = biological target: Hepatocyte nuclear factor 6 (Homo sapiens) (UniProt Q9UBC0); assay: ATG_HNF6_CIS: Attagene CIS-FACTORIAL HepG2 Assay for human Hepatocyte Nuclear Factor 6 (HNF6) (AID 2282952); conditions: HepG2 Attagene cis-factorial HNF6 reporter transcription; actives raise or lower the signal
Hepatocyte nuclear factor 6 (Homo sapiens), sequence (Q9UBC0 whole entry, looked up): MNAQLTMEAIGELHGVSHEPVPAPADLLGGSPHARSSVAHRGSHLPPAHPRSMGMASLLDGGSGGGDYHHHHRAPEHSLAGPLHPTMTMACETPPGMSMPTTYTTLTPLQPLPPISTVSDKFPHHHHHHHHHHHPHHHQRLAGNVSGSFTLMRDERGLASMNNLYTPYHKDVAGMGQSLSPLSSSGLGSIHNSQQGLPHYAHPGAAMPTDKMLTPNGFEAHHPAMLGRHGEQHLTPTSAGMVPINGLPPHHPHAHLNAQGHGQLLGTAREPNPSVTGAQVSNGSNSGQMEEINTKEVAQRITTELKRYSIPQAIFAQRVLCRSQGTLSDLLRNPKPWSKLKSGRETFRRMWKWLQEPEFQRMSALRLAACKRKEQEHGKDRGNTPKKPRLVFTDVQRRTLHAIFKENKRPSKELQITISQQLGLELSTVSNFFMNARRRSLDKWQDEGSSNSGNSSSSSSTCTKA
Method in brief: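 Cells are HepG2 carrying transiently transfected cis-promoter reporter units. Treatment lasts 24 h, after which reporter transcripts are reverse-transcribed, amplified, FAM-labelled and sized by capillary electrophoresis. DMSO serves as baseline.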

[6] = biological target: Heat shock factor protein 1 (Homo sapiens) (UniProt Q00613); assay: ATG_HSE_CIS: Attagene CIS-FACTORIAL HepG2 Assay for human Heat Shock Transcription Factor 1 (HSE) (AID 2282953); conditions: HepG2 HSE cis-reporter, Attagene RNA transcription; actives raise or lower the signal
Heat shock factor protein 1 (Homo sapiens), sequence (Q00613 whole entry, looked up): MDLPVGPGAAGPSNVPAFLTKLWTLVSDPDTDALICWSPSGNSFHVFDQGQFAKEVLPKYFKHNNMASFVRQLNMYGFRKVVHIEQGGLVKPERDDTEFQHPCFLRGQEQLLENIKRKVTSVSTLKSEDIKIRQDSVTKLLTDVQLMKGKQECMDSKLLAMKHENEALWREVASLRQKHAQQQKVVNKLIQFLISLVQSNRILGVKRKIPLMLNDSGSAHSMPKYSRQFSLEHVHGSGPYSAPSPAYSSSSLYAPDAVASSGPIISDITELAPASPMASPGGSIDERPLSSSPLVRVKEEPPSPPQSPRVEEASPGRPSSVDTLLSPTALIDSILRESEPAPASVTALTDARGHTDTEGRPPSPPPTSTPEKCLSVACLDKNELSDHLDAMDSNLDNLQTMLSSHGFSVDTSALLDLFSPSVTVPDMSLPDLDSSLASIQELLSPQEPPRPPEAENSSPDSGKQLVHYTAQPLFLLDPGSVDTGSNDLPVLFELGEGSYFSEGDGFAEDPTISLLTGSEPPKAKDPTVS
Method in brief: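 After a 24 h incubation with test chemical, transfected HepG2 cells were harvested for RNA; reporter transcripts were measured by RT-PCR and capillary electrophoresis. Values reflect gain or loss of signal relative to DMSO.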

[7] = ATG_MRE_CIS: Attagene CIS-FACTORIAL HepG2 Assay for human Metal Responsive Element (MRE) (AID 2282954); conditions: HepG2 MRE cis-reporter transcription, Attagene multiplex; actives raise or lower the signal
Method in brief: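 Step one: transfect HepG2 with cis-regulated reporter units. Step two: dose 24 h. Step three: isolate RNA, RT-PCR, 6-FAM label, HpaI digest, capillary electrophoresis. Fit bidirectionally to DMSO.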

[8] = ATG_GRE_CIS: Attagene CIS-FACTORIAL HepG2 Assay for human Glucocorticoid Response Elements (GRE) (AID 2282947); conditions: HepG2 GRE cis-reporter, Attagene multiplex mRNA; actives raise or lower the signal
Method in brief: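 Following 24 h chemical exposure of transiently transfected HepG2 cells, total RNA was reverse-transcribed and reporter cDNA amplified, fluorescently labelled and sized by capillary electrophoresis. Signal gain or loss was fitted relative to DMSO vehicle.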

[9] = ATG_M_32_CIS: Attagene CIS-FACTORIAL HepG2 Assay for M32 Transcription Factor (Internal Marker) (AID 2282949); conditions: HepG2 Attagene cis-factorial M32 reporter, mRNA; actives raise or lower the signal;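 further: background control marker of the multiplexed CIS panel rather than a real target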
Method in brief: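 Fluorescent capillary electrophoresis peaks of HpaI-digested, FAM-labelled RT-PCR reporter products give the signal. Source: transiently transfected human liver HepG2 cells, 24 h after chemical dosing; bidirectional fitting against DMSO.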

[10] = ATG_PBREM_CIS: Attagene CIS-FACTORIAL HepG2 Assay for human Phenobarbital-responsive Enhancer Module (PBREM) (AID 2282955); conditions: HepG2 PBREM cis-reporter, Attagene multiplexed transcription; actives raise or lower the signal
Method in brief: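 Endogenous transcription factors in human liver HepG2 cells drive a PBREM cis-element reporter, whose transcript level after 24 h treatment is quantified by RT-PCR with capillary electrophoresis; activity fitted in both directions against DMSO.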

Structure (SMILES)	outcome [1]	outcome [2]	outcome [3]	outcome [4]	outcome [5]	outcome [6]	outcome [7]	outcome [8]	outcome [9]	outcome [10]	AC50 [2]	AC50 [7]	AC50 [6]	AC50 [10]	AC50 [1]
CCOc1ccc(NC(=O)CC(C)O)cc1 (stereo unspecified)	inactive	inactive	inactive	inactive	inactive	inactive	inactive								
O=c1[nH]c(=O)c2cn[nH]c2[nH]1		inactive	inactive	inactive	inactive	inactive	inactive	inactive	inactive	inactive					
C=Cc1ccc(C)cc1		inactive	inactive	inactive	inactive	inactive	inactive	inactive	inactive	inactive					
CCCOC(=O)c1c(Cl)c(Cl)c(Cl)c(Cl)c1C(=O)OCCC			inactive	inactive	inactive	inactive		inactive	inactive	inactive	62.1 µM (active)	162 µM (active)			
CCCCCCOC(=O)CCC	inactive	inactive	inactive	inactive	inactive	inactive	inactive			inactive					
CCCC(=O)OCCc1ccccc1		inactive	inactive	inactive	inactive	inactive	inactive	inactive	inactive	inactive					
Nc1ccc(NCCO)c([N+](=O)[O-])c1		inactive	inactive	inactive	inactive	inactive	inactive	inactive	inactive	inactive					
COc1ccc(N=Nc2cc(C)c(N=Nc3ccc(S(=O)(=O)O)cc3)cc2OC)cc1		inactive	inactive	inactive	inactive		inactive	inactive	inactive	inactive			100 µM (active)		
CCC(=O)O[C@@H]1C[C@H]2CC[C@]1(C)C2(C)C		inactive	inactive	inactive	inactive	inactive	inactive	inactive	inactive	inactive					
COc1ccc(CCC(C)=O)cc1	inactive	inactive	inactive		inactive	inactive	inactive								
O=C1OC[C@H](Cc2cccc(O)c2)[C@H]1Cc1cccc(O)c1		inactive	inactive	inactive	inactive	inactive	inactive	inactive	inactive					33.5 µM (active)	
OCc1cccc(Oc2ccccc2)c1	inactive	inactive	inactive	inactive	inactive	inactive	inactive			inactive					
Cc1cccc(Nc2ccccc2)c1		inactive			inactive				inactive	inactive		135 µM (active)	162 µM (active)		42.5 µM (active)
C=C(C)[C@H]1CC=C(C)C(=O)C1		inactive	inactive	inactive	inactive	inactive	inactive	inactive	inactive						
